In general, inhibition refers to the relative decrease from the control value, in per cent. As a reminder, the AC50 is the concentration at which the activity in the assay is half-maximal.

Several values for one entry are separate records, joined by “and”; a condition that tells them apart may be missing. Equal entries are not always repeated. Inconclusive results are not listed. For some assays here: Results with a measured potency or affinity are listed apart. Activity calls are given as the source filed them. Unless noted, the rule behind the calls is not given here.

We go through 16 compounds from PubChem BioAssay.

Experiment [1] can be described thus: blockers of polyQ-driven CASP3 activation – cell-based (AID 1583). As to conditions: polyglutamine-induced caspase-3 activation, cell assay; stronger effect = higher value;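 tested at 10 µM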.
Experiment [2] can be described thus: yeast 75Q aggregation reduction – 75Q-TubU reporter (AID 1593). The conditions noted are these: Yeast 75Q polyglutamine aggregation reporter.
Experiment [3] can be described thus: restoration of touch response, mutant HTT neurons – whole organism, C. elegans mechanosensory neurons, N-terminal huntingtin (AID 1599). The conditions noted are these: C. elegans polyQ-huntingtin mechanosensory neurons, stronger effect = higher value.
Experiment [4] is described as follows: blockers of cytochrome c efflux from mitochondria – biochemical, purified mitochondria (AID 1603).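 Note: mouse liver mitochondria challenged with calcium chloride; signal normalized to the plate average as 100%.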 As to conditions: stronger effect = lower value.
Experiment [5] in a line: polyglutamine aggregate formation blockers (AID 1604). The conditions noted are these: polyglutamine-induced protein aggregation inhibition assay; stronger effect = higher value; tested at 2.5 µM.
Experiment [6] can be described thus: glutamate transport activators, MN-1 cells, MN-1 cell line (AID 1612).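 Note: tested at 1 µM final; 0% = mean of DMSO vehicle wells on each plate; positive means more glutamate uptake than control and negative means less.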 As to conditions: MN-1 motor neuron cells, stronger effect = higher value.
Experiment [7] can be described thus: 75Q-TubH aggregate inhibition, S. cerevisiae, yeast (AID 1616). The conditions noted are these: S. cerevisiae 75Q-TubH polyglutamine aggregation suppression; stronger effect = higher value.
Experiment [8] in a line: compounds altering viability of human ES cells (AID 493140).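 Note: cells exposed to compounds for four days before counting.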 As to conditions: human embryonic stem cell survival screen; stronger effect = higher value.
Experiment [9] has as its system Neuropilin-2 / VEGF-C interaction (human). Put plainly: small molecules blocking Neuropilin-2/VEGF-C interaction – biochemical, microplate binding format, z-score (AID 743281). As to conditions: microplate NRP2/VEGF-C binding assay; stronger effect = lower value.
Experiment [10] can be described thus: viability loss in pontine glioma line – cell-based, JHH-DIPG-1, MIPE4.0, CellTiter-Glo, qHTS, dose response (AID 1347062; cut-off not given, nearly all actives have AC50 up to about 27 µM;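 for AC50: cells exposed to compound for two days before readout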). The conditions noted are these: JHH-DIPG-1 viability, CellTiter-Glo ATP luminescence. (In ATP-based viability assays light output follows the ATP content of the culture.)
The nature of experiment [11]: growth inhibition of DIPG cells – cell-based, MIPE4.0 library, CellTiter-Glo luminescence, qHTS (AID 1347066; cut-off not given, nearly all actives have AC50 up to about 30 µM;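 note: cells exposed to compound for 48 hours before readout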). The conditions noted are these: SU-DIPG-VI viability, CellTiter-Glo ATP luminescence.
Another experiment deals with F380Y/beta1. The experiment can be described thus: BK channel mutant inhibitors and activators – cell-based, U2OS BacMam, thallium flux, beta subunits, selectivity assay, profiling panel (AID 1259406;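 active = thallium flux through the channel raised or lowered by more than 3 SD from vehicle-only wells, actives on both sides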;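 note: initial slope of Thallos dye fluorescence rise after thallium is added; log ratio against the mean of 0.3% DMSO vehicle wells on the same plate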). The conditions noted are these: U2OS BacMam BK variants, at 30 µM.
A further experiment deals with F380Y/beta4. The experiment is described as above. The conditions noted are these: U2OS BacMam BK variants, at 30 µM.
The next experiment deals with R275C/beta4. The experiment is described as above. As to conditions: U2OS BacMam BK variants, at 30 µM.
Another experiment concerns R275C/Slo1WT/beta2. The experiment is described as above. The conditions noted are these: U2OS BacMam BK variants, at 30 µM.
Experiment [12] in a line: compounds altering circadian rhythm period length – cell-based, LOPAC library, luminescence reporter (AID 2774).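 Note: values are relative to mean of DMSO wells on each plate.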 As to conditions: circadian reporter cells, at 7 µM, actives lie on both sides.
For experiment [13], the system named is Hepatitis C virus NS3 helicase. Put plainly: blockers of NS3h binding to ssDNA – biochemical, fluorescence polarization, LOPAC1280 library, primary screen (AID 687035; in the data active = inhibition above about 37%). The conditions noted are these: Purified HCV NS3 helicase, Cy5-dT15 ssDNA binding fluorescence polarization; stronger effect = higher value; concentration not given here. Background: In fluorescence polarisation assays a small probe gives low polarisation when free and higher when bound to something large.

Experiment [14] is described as follows: compounds altering Cy5-DNA-NS3h complex signal – biochemical, LOPAC1280, artefact control for HCV NS3 helicase inhibitor project (AID 687037). As to conditions: Cy5-DNA-NS3h complex fluorescence interference counterscreen. A general note: The purpose of a counterscreen is to sort out artefacts and off-target activity.
Experiment [15] can be described thus: blockers of cellular phospholipid synthesis – cell-based, LOPAC library, screen 4, primary screen (AID 1347384). As to conditions: animal cells, phospholipid biosynthesis inhibition screen; at 10 µM.
A short description of experiment [16]: compounds altering HSF1 focus formation in cells – imaging, Selleck Cancer Library (AID 1347162; in the data active = plate-normalised HSF1 focus index below about 0.46). As to conditions: human cells, HSF1 nuclear foci imaging, at 10 µM; SSMD: measured here: HSF1 foci SSMD mean; cell count: measured here: cell number; plate-normalised HSF1 focus index: stronger effect = lower value.

Regarding `COc1ccc2c3c1O[C@H]1C[C@@H](O)C=C[C@@]31CCN(C)C2`, the inhibition in experiment [1] was -3.14%. This compound also yielded a score in experiment [2] of 1.34. Besides, the rescue above control in experiment [3] turned out to be 0.01. Also, the cytochrome c release ratio in [4] is 0.63. Further, the inhibition of aggregation in experiment [5] came out at 91.6%. Further, in [6], the glutamate uptake change worked out at 5.19%. This compound yielded an aggregation suppression score in experiment [7] of 1.04. Moreover, the survival in experiment [8] was 11.9 (inactive). In addition, the z-score in [9] was 0.00606 (inactive). The compound was called inactive in experiment [10] and in experiment [11].

Consider `CCCCC(=O)O[C@H]1CC[C@H]2[C@@H]3CCc4cc(O)ccc4[C@H]3CC[C@]12C`, for which the log fold change Tl+ flux in the experiment on F380Y/beta1 was -0.0484 (inactive); in the experiment on F380Y/beta4, 0.00293 (inactive); in the experiment with R275C/beta4, -0.0402 (inactive); in the experiment on R275C/Slo1WT/beta2, 0.00597 (inactive).

Take `CN1CCN(CC/C=C2/c3ccccc3Sc3ccc(S(=O)(=O)N(C)C)cc32)CC1`: the period change in experiment [12] was 0.09 h (inactive).

As to `CCN1CCN(C(=O)N[C@@H](C(=O)N[C@@H]2C(=O)N3[C@@H]2SC(C)(C)[C@@H]3C(=O)O)c2ccccc2)C(=O)C1=O`, the survival in [8] is 1.83 (inactive). The log fold change Tl+ flux in the experiment on F380Y/beta1 was 0.00225 (inactive); in the experiment on F380Y/beta4 it was -0.0114 (inactive); with R275C/beta4 it was 0.0304 (inactive); in the experiment with R275C/Slo1WT/beta2, 0.0399 (inactive).

With `CC(C)[N+]1(C)C2CCC1CC(OC(=O)C(CO)c1ccccc1)C2` (stereo unspecified), in experiment [8], the survival was 16.6 (inactive). Further, the call in experiment [11] was inactive. Moreover, the log fold change Tl+ flux in the experiment on F380Y/beta1 was 0.0263 (inactive); with F380Y/beta4 it was 0.0435 (inactive); in the experiment with R275C/beta4, 0.0153 (inactive); with R275C/Slo1WT/beta2 it was -0.0119 (inactive).

Turning to `CC[C@H](C)C(=O)O[C@H]1CCC=C2C=C[C@H](C)[C@H](CC[C@@H]3C[C@@H](O)CC(=O)O3)[C@H]21`, the period change in experiment [12] is 0.035 h (inactive). Also, the inhibition in experiment [13] is -1% (inactive). The fluorescence ratio (interference) in [14] is 0.9 (inactive). For the same compound, in [9], the z-score was -1.1 (inactive). In addition, the call in experiment [15] was inactive.

`O=C(O[C@@H]1Cc2c(O)cc(O)cc2O[C@@H]1c1cc(O)c(O)c(O)c1)c1cc(O)c(O)c(O)c1`: in experiment [9], the z-score was 2.31 (inactive). In addition, in [16], the SSMD amounted to 0.931, the cell count came out at 6910 and the plate-normalised HSF1 focus index is 1.03 (inactive).

On to `CON=C(C(=O)NC1C(=O)N2C(C(=O)O)=C(COC(C)=O)CSC12)c1csc(N)n1` (stereo unspecified), for which the log fold change Tl+ flux in the experiment with F380Y/beta1 was -0.0319 (inactive); in the experiment on F380Y/beta4, 0.0152 (inactive); in the experiment on R275C/beta4 it was -0.0222 (inactive); with R275C/Slo1WT/beta2 it was -0.0319 (inactive).

As for `COc1cc(CNC(=O)CCCC/C=C/C(C)C)ccc1O`, the inhibition in experiment [1] is -19.2%. The compound further displayed a score in experiment [2] of 0.57. This compound also had a rescue above control in experiment [3] of 10.3. Besides, the cytochrome c release ratio in [4] was 1.29. Besides, the inhibition of aggregation in experiment [5] worked out at 71.9%. For the same compound, the glutamate uptake change in [6] is -9.59%. Moreover, in [7], the aggregation suppression score was 0.5. Moreover, the survival in experiment [8] was 2.67 (inactive). Further, the compound was classed as inactive in experiment [10] and in experiment [11].

As for `CC/C(=C(\c1ccccc1)c1ccc(OCCN(C)C)cc1)c1ccccc1`, the inhibition in experiment [1] stood at 22.9%. In [2], the score is -1.76. The compound also gave a rescue above control in [3] of 2.54. For the same compound, the cytochrome c release ratio in [4] was determined as 2.67. Also, in experiment [5], the inhibition of aggregation was 58.9%. Besides, the glutamate uptake change in [6] is -4.23%. In addition, the aggregation suppression score in experiment [7] was -0.635. Also, the period change in experiment [12] was 0.115 h (inactive). The survival in experiment [8] was 6.5 (inactive). The inhibition in experiment [13] was -5% (inactive) and -2% (inactive). Further, the fluorescence ratio (interference) in experiment [14] is 1 (inactive) and 0.9 (inactive). Also, the AC50 in experiment [11] is 23.5 µM (active). In experiment [16], the SSMD was -8.19, the cell count turned out to be 3320 and the plate-normalised HSF1 focus index is 0.591 (inactive). Further, in experiment [15], the result was inactive.

For the compound `COc1c(C)c2c(c(O)c1C/C=C(\C)CCC(=O)O)C(=O)OC2`, the inhibition in [1] was -14.6%. In addition, the score in experiment [2] turned out to be 0.55. Also, in experiment [3], the rescue above control came to 6.21. Besides, in [4], the cytochrome c release ratio amounted to 1.22. Also, in [5], the inhibition of aggregation is 35%. Moreover, the glutamate uptake change in experiment [6] was -2.33%. Further, in experiment [7], the aggregation suppression score amounted to 0.18. In [8], the survival was 0.167 (inactive). Further, in [11], the outcome was inactive. In experiment [16], the SSMD is -0.56, the cell count was 7660 and the plate-normalised HSF1 focus index is 0.964 (inactive).

For the compound `O=C(O)c1cccnc1C(=O)O`, the inhibition in [1] was -5.39%; in experiment [13], -2% (inactive). Besides, in experiment [2], the score is 1.95. In experiment [3], this compound showed a rescue above control of 5.37. The cytochrome c release ratio in experiment [4] is 1.17. For the same compound, in experiment [5], the inhibition of aggregation is 58.6%. In [6], the glutamate uptake change is -5.4%. The aggregation suppression score in [7] amounted to 1.12. The period change in experiment [12] is -0.235 h (inactive). For the same compound, the fluorescence ratio (interference) in experiment [14] is 1 (inactive). Also, in experiment [15], the compound was called inactive.

Take `O=c1cc(-c2ccc(O)cc2)oc2cc(O)cc(O)c12`: the inhibition in [1] is 0.12%; in experiment [13] it was -1% (inactive). In [2], this compound showed a score of 1.67. For the same compound, the rescue above control in [3] was determined as 2.14. Also, the cytochrome c release ratio in experiment [4] came out at 3.46. Also, in experiment [5], the inhibition of aggregation is -7.84%. Further, the glutamate uptake change in [6] was -6.97%. In experiment [7], this compound came in with an aggregation suppression score of 1.4. Moreover, in experiment [12], the period change was 0.02 h (inactive). The survival in [8] is 17.8 (inactive). In addition, the fluorescence ratio (interference) in experiment [14] was 1 (inactive). Further, the AC50 in experiment [10] is 2.35 µM (active). Also, the outcome in experiment [15] was inactive.

For `NCCc1cnc[nH]1`, the inhibition in experiment [1] was -28.4%; in experiment [13], -3% (inactive). The compound further gave a score in experiment [2] of 1.16. Moreover, the rescue above control in experiment [3] is -5.3. Besides, the cytochrome c release ratio in experiment [4] came to 0.91. For the same compound, in experiment [5], the inhibition of aggregation was 51.2%. Further, the glutamate uptake change in experiment [6] is -0.34%. The compound further registered an aggregation suppression score in experiment [7] of 1.08. Also, the period change in experiment [12] was 0.14 h (inactive). For the same compound, in experiment [14], the fluorescence ratio (interference) was 1 (inactive). In addition, the result in [10], in [11] and in experiment [15] was inactive.

In the case of `CN1C[C@H](C(=O)N[C@]2(C)O[C@@]3(O)[C@@H]4CCCN4C(=O)[C@H](Cc4ccccc4)N3C2=O)C[C@@H]2c3cccc4[nH]cc(c34)C[C@H]21`, the inhibition in experiment [1] is -12.1%; in [13], -3% (inactive). This compound also had a score in experiment [2] of 1.21. In [3], this compound had a rescue above control of 4.53. In addition, the cytochrome c release ratio in experiment [4] is 1.48. Also, the inhibition of aggregation in experiment [5] amounted to 29.7%. In addition, the glutamate uptake change in experiment [6] is 15.4%. The same compound displayed an aggregation suppression score in experiment [7] of 1.29. Also, the period change in [12] was 0.225 h (inactive). Besides, the survival in experiment [8] was 19.1 (inactive). The fluorescence ratio (interference) in [14] is 1 (inactive). For the same compound, in experiment [15], the result was inactive.

Regarding `CCCCOc1cc(CC2CNC(=O)N2)ccc1OC` (stereo unspecified), the period change in [12] is 0.115 h (inactive). Moreover, the inhibition in experiment [13] was -2% (inactive). In addition, the fluorescence ratio (interference) in experiment [14] is 1 (inactive). For the same compound, in experiment [15], the compound was classed as inactive.
